High-throughput results from PubChem.
SW480 rereplic – induces DNA re-replication in SW480 colon adenocarcinoma cells; SW480 DNA re-replication, Hoechst DNA content imaging, 48 h; Potency, µM (titrated, usually from 46.1 µM), inactives show at the highest dose re-replication activation, actives largely listed as activators; 340,000 tested, 1.8% active; note: % of control where 0% means no effect; nearly all actives have a fitted effect of over 55% in size
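SW480 cells exposed to compounds for 48 hr at 37 C, 5% CO2, then Hoechst-stained 40 min. Nuclear DNA content imaged by fluorescence scanning (405 nm excitation, 500-530 nm emission); re-replication scored as increased high-intensity nuclei.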
KB-3-1 cytotox – KB-3-1 parental cell cytotoxicity; 400,000 tested, 1.4% active; KB-3-1 viability, CellTiter-Glo ATP luminescence, 72 h; Potency, µM (top dose mostly 46.1 µM), hits mostly cytotoxic; AID 1347075; note: % is set by controls: 0 for no effect and ±100 for the full control effect; nearly all actives have a fitted effect of over 60% in size
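Cytotoxicity measured as CellTiter-Glo luminescence after 72 h at 37 C. Compound titrations were pinned onto drug-naive KB-3-1 parental adenocarcinoma cells grown in DMEM with 10% FBS, and normalized data fitted to concentration-response curves.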
ELG1 DNA repair – inhibitors of ELG1-dependent DNA repair in HEK293T cells | HEK293T ELG1-luciferase reporter, luminescence, 16 h; DNA damage induced by 5-fluorouridine | Potency, µM (titrated, usually from 46.1 µM), inactives show at the top dose activity change, negative = inhibition, actives largely listed as inhibitors | 330,000 tested, 2.3% active | AID 504467; note: % is set by controls: 0 for no effect and ±100 for the full control effect; nearly all actives have a fitted effect of over 55% in size
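In this reporter screen, reduction of luminescence relative to DMSO vehicle indicated activity. Compounds and 5-fluorouridine were added together to 2,000 cells per well, incubated for 16 hr at 37 °C, then developed with ONE-Glo.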
MCF10A rereplic – induces DNA re-replication in MCF 10a normal breast cells | MCF 10A DNA re-replication, Hoechst nuclear intensity, 48 h | Potency, µM (highest dose often 46.1 µM), without a hit: top-dose activity, positive = re-replication, most hits filed as activators | 350,000 tested, 2.9% active | AID 624296; note: % of control where 0% means no effect; nearly all actives have a fitted effect of over 50% in size
KB-V1 cytotox – KB-V1 MDR subline cytotoxicity | AID 1347076 | 400,000 tested, 3.4% active | Potency, µM (highest dose often 46.1 µM), actives largely listed as cytotoxic | KB-V1 MDR cells viability, CellTiter-Glo, 72 h; note: % is set by controls: 0 for no effect and ±100 for the full control effect; nearly all actives have a fitted effect of over 60% in size
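Readout: CellTiter-Glo luminescence, 10 min after addition. Cells: KB-V1 MDR subline, 72 h at 37 degrees C with compound. Analysis: corrected, normalized data fitted to concentration-effect curves.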
Active calls of the source: *; i = inactive; ? = inconclusive; · = no result given. Hits are enriched below; roughly 8.1% of the tested compounds scored in any of these assays. Calls come from the whole dose curve; as a rule, active = well fitted curve in the direction sought with a large enough effect; inconclusive = small, poorly fitted or top-dose-only effect, or another doubt; inactive = no such curve, though single readings can be large; an effect the other way counts as inactive or inconclusive. Potency is the fitted concentration of half-maximal effect.

SMILES	SW480 rereplic	KB-3-1 cytotox	ELG1 DNA repair	MCF10A rereplic	KB-V1 cytotox
CCNc1sc(C(=O)c2cccs2)c(N)c1-c1nc2ccccc2s1	0.82µM*	i	?	?	i
Cc1c(N=Cc2ccco2)c(=O)n(-c2ccccc2)n1C	1%	i	-2%	-13%	i
Cc1cc(C)n2nc(SC(C)C(=O)N3CCOCC3)nc2n1 (stereo not drawn)	4%	i	11%	18%	?
CCOC(=O)CSc1nc2cc3c(cc2cc1C)OCO3	-88%	i	4%	2%	i
CCc1ccc(NC(=O)C2(c3ccccc3)CC2(Cl)Cl)cc1 (stereo not drawn)	?	i	0%	23µM*	i
CCSc1nnc(-c2ccc(S(=O)(=O)NCc3cccs3)cc2)o1	-8%	i	?	?	21µM*
O=C(Nc1ncccc1O)c1ccc(S(=O)(=O)NCc2ccco2)cc1	·	i	·	·	i
NC1=NC2(CCCCC2)N=C(Nc2ccc(Br)cc2)N1	-50%	23µM*	?	12%	i
Cc1ccccc1CSCCNC(=O)CSCc1ccc([N+](=O)[O-])cc1	-13%	i	-12%	-2%	16µM*
Cc1ccccc1NC(=O)CCC(=O)N/N=C/c1c[nH]c2ccccc12	14%	i	3%	-1%	i
O=C(COc1ccc(F)cc1)c1ccc2c(c1)CCCC2	1%	i	·	10µM*	i
O=C(NCCOc1ccccc1)C1C(=O)Nc2ccccc2C(=O)N1C1CCCCC1 (stereo not drawn)	·	i	·	·	i
COc1cc(OC)cc(-n2c(=O)c3sccc3n(Cc3ccc(F)cc3)c2=O)c1	·	i	·	·	i
Cc1cc(C)c(S(=O)(=O)Nc2ccc3c4c(cccc24)CC3)c(C)c1	?	0.73µM*	?	0.37µM*	1.3µM*
Cc1ccc(C2(c3ccc(C)cc3)CC2C(=O)Nc2ccc([N+](=O)[O-])cc2O)cc1 (stereo not drawn)	19%	?	3%	?	15µM*
c1ccc(-c2cccc(-c3ccccn3)n2)nc1	?	?	?	?	1.8µM*
Nc1ccc(-n2c(N)c(C(=O)NCc3ccc4c(c3)OCO4)c3nc4ccccc4nc32)cc1	21µM*	i	·	16µM*	i
CC(=O)Nc1ccc(C(=O)Nc2cccc(S(=O)(=O)N(C)c3ccccc3)c2)cc1	-23%	i	?	5%	i
Cc1cccc(-c2nnc3n(CCc4ccccc4)c(=O)c4ccccc4n23)c1	·	?	·	·	i
CC(C)C(=O)c1cn(CC(=O)N2CCCc3ccccc32)c2ccccc12	4%	i	-24%	19%	5.2µM*
CC1(C)CC(=O)C=C(N2CCN(C3=CC(=O)CC(C)(C)C3)CC2)C1	·	·	5%	·	·
CCCN(CCC)C(=O)c1ccc2nc(-c3ccc(OC)c(OC)c3)c(-c3ccc(OC)c(OC)c3)nc2c1	-4%	i	12µM*	9%	i
Cc1c(C(=O)N2CCN(c3ccccc3)CC2)sc2ncnc(N3CCC(C)CC3)c12	·	·	7%	·	·
COc1ccc(N(CC(=O)N2CCN(C)CC2)S(=O)(=O)c2cc(C)ccc2OC)cc1Cl	0%	·	-5%	-2%	·
C=C[C@]1(C)C=C2C(=O)[C@@]3(O)OC(=O)[C@@]4(CCCC(C)(C)[C@H]34)[C@@]2(O)CC1	·	4.6µM*	·	·	?
SMILES	SW480 rereplic	KB-3-1 cytotox	ELG1 DNA repair	MCF10A rereplic	KB-V1 cytotox
Cc1cc(/C=C2/NC(=O)NC2=O)c(C)n1-c1ccncc1	-12%	i	-7%	0%	?
N/C(COc1cc(Cl)cc(Cl)c1)=N\O	-3%	i	12%	-3%	i
COc1ccc(N(CC(=O)NN=C2CCN(C)CC2)S(=O)(=O)c2ccc(NC(C)=O)cc2)cc1	1%	i	-2%	-9%	i
COC1=C(Br)C(=O)c2nc(C)ccc2C1=O	·	i	·	·	i
Cn1c(=O)c2c(nc(N/N=C/c3ccncc3)n2Cc2ccccc2)n(C)c1=O	-19%	i	-12%	-5%	i
O=C(CSc1nc2ccccc2c(=O)n1-c1ccc(F)cc1)NCc1ccco1	-3%	i	0%	8%	12µM*
O=C(Nc1ccc(N2CCCC2)cc1)c1cc(Br)ccc1Cl	?	21µM*	-11%	?	?
Cc1ccc(Cl)cc1N1CCN(C(=O)c2ccc(CS(=O)(=O)c3ccc(Br)cc3)o2)CC1	·	?	·	·	i
O=C(c1ccc(CN2CCOCC2)cc1)N1CCC(Cc2ccccc2)CC1	1%	i	-22%	?	21µM*
Cn1c(SCC(=O)N2CCN(c3ccccc3)CC2)nnc1-c1ccncc1	-3%	i	-2%	1%	i
COc1ccc(NC(=O)CN2C(=O)C3CC=CCC3C2=O)cc1Cl (stereo not drawn)	·	i	·	·	i
Cc1sc(NC(=O)COc2ccccc2)c(C#N)c1-c1ccccc1	-6%	i	?	-3%	16µM*
Cc1ccc(NC2=NC3(CCCC3)N=C(N)N2)c(C)c1	?	4.1µM*	-16%	29%	i
CCOC(=O)/C(=C\C=C\c1ccccc1)NC(=O)c1ccccc1	-2%	i	0%	-3%	4.6µM*
Cc1c(Br)c([N+](=O)[O-])nn1CCCC(=O)N1CCN(c2ccccc2)CC1	-15%	?	-21%	-37%	21µM*
N#CCN1CCC/C1=C\[N+](=O)[O-]	-4%	i	0%	2%	i
Cc1ccc(C(=O)c2ccccc2C(=O)O)s1	-8%	i	4%	2%	i
CCOc1ccccc1NC(=O)c1cc2c(=O)[nH]c3ccccc3c2s1	·	i	·	·	i
Cc1ccc(CN2CCCN(C)CC2)c(C)c1	-1%	i	-10%	21µM*	i
COc1cc(OC)cc(C(=O)NC(C)c2ccc(Br)cc2)c1 (stereo not drawn)	2%	i	?	-2%	i
CC(OCC(O)CN(C)CCOc1ccccc1)c1ccc(Cl)cc1 (stereo not drawn)	-1%	i	?	-1%	16µM*
Nc1c(C(=O)NCCN2CCOCC2)c2nc3ccccc3nc2n1CCc1ccccc1F	-1%	i	?	4%	i
O=C(N/N=C/c1ccc(N2CCOCC2)cc1)c1ccccc1OCCOc1ccccc1	?	i	16µM*	?	?
